The text below walks through data of PubChem BioAssay AID588676 (Johns Hopkins Ion Channel Center, 2011).

Hit rate of the full screen: of about 310,000 compounds, about 3,900 (1.3%) were called active.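 Rule for the calls: active = calcium-response B-score plate-corrected more than 3 library SD below zero, starting fluorescence within 5 deviations, no agonist response on first addition; inactive = the rest.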 Shown is part of a subset that was picked to be rich in actives. Where a structure was tested more than once in an assay, its records may differ in their call.

For this assay, the target named is Mas-related G-protein coupled receptor member X1 (Homo sapiens) (UniProt Q96LB2). Briefly: antagonists of human MrgX1 receptor, primary screen, HEK293 cells, Fluo-4 calcium flux (AID 588676).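 For B-score: peak minus trough fluorescence over baseline after final BAM8-22 challenge near maximal dose.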 Particulars: Fluo-4, BAM8-22 antagonism, at 10 µM; hits give low values. (Calcium assays in cells follow changes in intracellular calcium, usually with a dye or a luminescent sensor.)
Sequence of Mas-related G-protein coupled receptor member X1 (Homo sapiens) (Q96LB2 whole entry, looked up): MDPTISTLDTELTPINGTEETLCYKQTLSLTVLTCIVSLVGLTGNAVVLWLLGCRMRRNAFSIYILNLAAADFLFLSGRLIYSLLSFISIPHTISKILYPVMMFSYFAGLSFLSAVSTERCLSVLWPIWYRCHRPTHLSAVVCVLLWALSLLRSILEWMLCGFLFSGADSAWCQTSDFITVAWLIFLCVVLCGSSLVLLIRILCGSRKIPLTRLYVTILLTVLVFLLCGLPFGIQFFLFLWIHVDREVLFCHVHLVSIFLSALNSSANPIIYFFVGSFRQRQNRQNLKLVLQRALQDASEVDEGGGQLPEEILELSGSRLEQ
`COC(=O)C1=C(O)/C(=C/c2ccc(OCC(=O)Nc3ccccc3)cc2)N=C1C`: the B-score result was “inactive”. On to `Cc1cccc(N(C(=O)c2csnn2)C(C(=O)NCc2ccccc2)c2ccncc2)c1` (stereo unspecified), for which the B-score entry was “inactive”. In the case of `CCOc1ccc(-n2cnc3c(=O)[nH]c(N)nc32)cc1`, the B-score entry was “inactive”. Take `CC1=NN(c2ccccc2)C(=O)C1C(=O)c1ccc([N+](=O)[O-])cc1` (stereo unspecified): the B-score was -4.73 (active). As for `COc1cc(N)c(Cl)cc1C(=O)OCC(=O)c1ccc2c(c1)NC(=O)CO2`, the B-score result was “inactive”. For `O=C(Nc1ccc(Cl)cc1)c1cc2nc(C3CC3)cc(C(F)(F)F)n2n1`, the B-score entry is “inactive”. Same read-out and setting: the value for `C=C(C)C1CC=C(C)/C(=N/NC(=O)CCCNc2cccc(C)c2)C1` (stereo unspecified) was “inactive”; that for `COc1ccc(Br)cc1/C=N/n1c(C)nnc1C` was “inactive”; that for `COc1ccc([N+](=O)[O-])cc1NC(=O)COC(=O)/C=C/c1ccco1` was -24.1 (active).

As for `CCN(C(=O)CSc1nc2ccccc2n1CC)C1CCS(=O)(=O)C1` (stereo unspecified), the B-score entry is “inactive”. Take `CCCC(=O)N1CCC(CCC(=O)NC2CC2)CC1`: the B-score entry is “inactive”.

With `COC(=O)c1cccnc1NC(=S)NC(C)C`, the B-score entry was “inactive”. Turning to `CC1(C(=O)NNC(=S)NCC2CCCO2)CC1(Cl)Cl` (stereo unspecified), the B-score was -5.39 (active). Take `O=S(=O)(CCc1nc2ccccc2o1)c1ccc(Cl)cc1`: the B-score result was “inactive”. In the case of `CN1CCN(NC(=O)Nc2ccc(Br)cc2)CC1`, the B-score entry is “inactive”. On to `CC(C)c1ccc2c(c1)c(SC(C)(C)C)c(CC(C)(C)C(=O)O)n2Cc1ccc(Cl)cc1`, for which the B-score is -4.82 (active) and the outcome was inactive. Take `Cc1ccc(Cl)c(OCC(=O)N(C)CC(=O)Nc2ccc(N3CCOCC3)cc2)c1`: the B-score entry is “inactive”. Turning to `CCOC(=O)N1CCN(C(=O)COc2ccc(Br)cc2)CC1`, the B-score entry is “inactive”. Regarding `CC(NC(=O)CCCC1CCCCC1)c1ccc(S(N)(=O)=O)cc1` (stereo unspecified), the B-score result is “inactive”. Still for that read-out and setting: the value for `CCOC(=O)N1CCN(C(=O)c2cn(C)c3ccc(S(=O)(=O)N4CCCC4)cc3c2=O)CC1` was -6.83 (active); that for `Cc1ccc(C)c(S(=O)(=O)N2CCCOC2CNC(=O)C(=O)NC2CCCCC2)c1` (stereo unspecified) was “inactive”.

In the case of `CCOC(=O)Nc1ccc2c(c1)N(C(=O)CCCl)c1ccccc1[S@]2=O`, the B-score entry was “inactive”. In the case of `COc1ccccc1C1C(C#N)=C(N)Oc2c1c(-c1ccccc1)nn2-c1ccccc1` (stereo unspecified), the B-score result was “inactive”. Consider `O=C(Nc1ccc(F)c([N+](=O)[O-])c1)C1CC(=O)N(Cc2ccccc2)C1` (stereo unspecified), for which the B-score entry was “inactive”. Regarding `CN(C)c1ccc(-n2cccc2/C=C2/SC(=Nc3ccc(F)cc3)NC2=O)cc1`, the B-score was -5.31 (active).

Take `O=C(NNC(=O)c1cccnc1)Nc1ccccc1`: the B-score result was “inactive”.

For `CCOC(=O)c1cn(Cc2cccc(C)c2)nn1`, the B-score is -5.74 (active).

For the compound `N#Cc1cccc(CN2CCC(=O)N([C@H](CO)c3ccccc3)CC2)c1`, the B-score entry was “inactive”. Regarding `O=C(Cn1c(-c2cscn2)nc2ccccc21)Nc1ccc(Cl)cc1`, the B-score result was “inactive”. As to `S=C(NCCc1ccccc1)NCC1CCCO1` (stereo unspecified), the B-score result was “inactive”. `Cc1c(-c2ccccc2)cn2c1-c1ccc(C)n1CC2`: the B-score result was “inactive”. As to `COc1cc(NC(=O)CN2C(=O)NC(C)(c3ccc(OC(F)F)cc3)C2=O)cc(OC)c1OC` (stereo unspecified), the B-score result is “inactive”.

Consider `CN(CC(=O)Nc1ccccc1Cl)C(=O)COc1cccc2c1OC(C)(C)C2`, for which the B-score was -5.16 (active).

Take `COc1cccc(CNC(=O)CN(C)S(=O)(=O)c2ccc3c(c2)c(=O)n(C)c(=O)n3C)c1`: the B-score result is “inactive”. As for `O=[N+]([O-])c1cccc(S(=O)(=O)NCc2ccccn2)c1`, the B-score entry is “inactive”. Same read-out and setting: the value for `COc1cc(C(=S)N2CCOCC2)cc(OC)c1OC(=O)c1cc([N+](=O)[O-])c(C)c([N+](=O)[O-])c1` was “inactive”; that for `O=c1[nH]c(=O)c2nc3ccccc3nc2[nH]1` was -4.56 (active); that for `O=C(CCN1C(=O)[C@H]2CC=CC[C@H]2C1=O)NCc1nc(-c2ccccc2)no1` was “inactive”. `CCOc1ccc(CCNC(=O)COC(=O)c2ccc(F)c(S(=O)(=O)N3CCOCC3)c2)cc1OCC`: the B-score is -5.64 (active). As for `CCC(C)c1ccccc1N1CC(C(=O)N2CCN(S(=O)(=O)c3ccc(F)cc3)CC2)CC1=O` (stereo unspecified), the B-score is -7.31 (active). For `NC(=O)c1cc(S(=O)(=O)N2CCCC2)ccc1OCc1ccc(F)cc1`, the B-score result is “inactive”.

For the compound `CCOc1ccccc1OCC(=O)Nc1ccccc1C(=O)NC1CC1`, the B-score result is “inactive”. On to `COc1ccc2[nH]c3nc(SCC(=O)NC4CC4)nnc3c2c1`, for which the B-score result was “inactive”. In the case of `CCN(CC)S(=O)(=O)c1ccc(N(C)Cc2cccc(OC)c2OC)nc1`, the B-score entry was “inactive”. Same read-out and setting: to `COC(=O)c1c(NC(=O)COc2ccc(Cl)cc2Cl)sc2c1CC(C)(C)NC2(C)C` belongs “inactive”; to `CCOC(=O)C(Sc1ncc(C#N)c(N)n1)C(C)C` (stereo unspecified), “inactive”; to `COc1ccc(C(=O)NCc2nnc(SCCOc3ccccc3)n2C)cc1`, -8.04 (active).

Regarding `CC(=O)Nc1cccc(Oc2cc(C#N)c(C#N)cc2N2CCOCC2)c1`, the B-score entry was “inactive”. As to `CCc1ccccc1NC(=O)c1ccc2c(c1)CCN2S(C)(=O)=O`, the B-score result was “inactive”. For `O=C(NCC(=O)N1CCN(c2ncc(C(F)(F)F)cc2Cl)CC1)c1ccc(Br)o1`, the B-score result is “inactive”. Consider `COc1ccc(C2=NN(C(C)=O)C(c3ccccc3)C2)cc1` (stereo unspecified), for which the B-score entry was “inactive”. On to `Clc1ccc(C=NC23CN4CN(CN(C4)C2)C3)cc1`, for which the B-score was -6.85 (active). Regarding `NC(=O)c1ccccc1N=Cc1ccc2ccccc2c1`, the B-score entry is “inactive”.

In the case of `CN(C)S(=O)(=O)c1cccc(NC(=S)N/N=C/C(=O)c2ccccc2)c1`, the B-score is -6.77 (active). With `CC(Oc1ccccc1F)C(=O)NN` (stereo unspecified), the B-score result is “inactive”. For `CC(C)(C)c1ccc(/C=C2\Oc3c(ccc(O)c3CN3CCN(CCO)CC3)C2=O)cc1`, the B-score result was “inactive”. On to `Cc1cc(C)cc(NC(=O)C2CCN(c3nc(C)cc(C)n3)CC2)c1`, for which the B-score result was “inactive”. Regarding `FC(F)Oc1ccc(NC(=S)NCc2ccco2)cc1Cl`, the B-score was -4.6 (active). For the compound `CCOC(=O)c1sc(NC(=O)COc2ncnc3ccccc23)c(C(=O)OCC)c1C`, the B-score entry is “inactive”. On the same count and under the same terms, to `CCc1cc2cc(OC)ccc2nc1SCC(=O)Nc1cc(OC)c(OC)cc1C(=O)O` belongs “inactive”. As to `Cc1c(C=O)c2ccccn2c1C(=O)c1ccncc1`, the B-score result is “inactive”. With `Cc1cc2nc(-c3ccc(NC(=O)c4cccnc4)cc3)oc2cc1C`, the B-score entry was “inactive”. Turning to `Cc1cccc(NC(=O)COc2ccc(Br)cc2C)n1`, the B-score result is “inactive”.

As for `CCn1c(SCC(=O)NC2CC2)nnc1-c1ccccc1OC`, the B-score result is “inactive”.

Take `CCC(C(=O)NC1CCCCC1)N(C(=O)c1snc(C(N)=O)c1N)c1ccc(OC)cc1OC` (stereo unspecified): the B-score result was “inactive”.
